A number with no mark means an inactive call.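 Rule for the calls: active = AUC reduced over 20% with Padj below 0.05 in at least 2 of 3 replicates; inactive = otherwise.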
Assays:
Roseburia intestinalis = experiment: growth AUC relative to DMSO control (median of replicates) (fraction); higher = more growth (less inhibition), active = hit call of the paper; conditions: 20 µM; 24 h
Outline: (§1)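 Area under the growth curve was normalised to the plate median of solvent-only wells, except on the industrial chemical plate, where row and column medians were used. Curves came from gut bacterial monocultures grown anaerobically at 37 °C in mGAM with 20 µM compound (1% DMSO), starting at OD600 0.05 and read at OD600 every hour for 24 h. The minimum OD of each curve was set to 0, and values are medians of three biological replicates grown on separate days.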

Streptococcus salivarius = experiment: as above; conditions: 20 µM; 24 h
Outline: as §1

Row | SMILES | growth AUC (Roseburia intestinalis) | growth AUC (Streptococcus salivarius)
1 | COC1CCC2(CC1)NC(=O)C(c1cc(C)ccc1C)=C2OC1OC(CO)C(O)C(O)C1O (stereo unspecified) | 1 | 1.01
2 | CCCCOCN(C(=O)CS(=O)(=O)[O-])c1c(CC)cccc1CC.[Na+] | 0.935 | 0.97
3 | N#CC(=NOCC1OCCO1)c1ccccc1 | 0.968 | 0.976
4 | O=C(O)COc1cccc(Cl)c1Cl | 1.15 | 0.973
5 | O=c1cccc2n1CCn1c-2cccc1=O | 0.991 | 1.02
6 | CCCCOC(=O)[C@@H](C)Oc1ccc(Oc2ccc(C(F)(F)F)cn2)cc1 | 0.973 | 0.969
7 | CCc1ccc(C(c2ccc(CC)cc2)C(Cl)Cl)cc1 | 1 | 0.963
8 | COc1cc(OC)nc(NC(=O)NS(=O)(=O)Nc2ccccc2C(=O)C2CC2)n1 | 1.1 | 0.955
9 | CCSc1nc(NC(C)C)nc(NC(C)C)n1 | 0.96 | 0.999
10 | CCCCC(CC)CN1C(=O)C2C(C1=O)[C@H]1C=C[C@@H]2C1 (mixture of isomers) | 1.07 | 1
11 | CCOC(=O)[C@@H](C)Oc1ccc(Oc2cnc3cc(Cl)ccc3n2)cc1 | 1.01 | 1.04
12 | CC(C)Nc1nc(N)nc(Cl)n1 | 1.06 | 0.988
13 | O=C(O)Cc1cccc2ccccc12 | 1.04 | 0.99
14 | COc1cc(OC)nc(NC(=O)NS(=O)(=O)c2c(Cl)nc3ccccn23)n1 | 1 | 1.05
15 | S=C([S-])NCCNC(=S)[S-].[Zn+2] | 0.975 | 0.97
16 | COCCOc1ccccc1S(=O)(=O)NC(=O)Nc1nc(OC)nc(OC)n1 | 0.907 | 0.98
17 | O.O=C(Nc1ccc(Cl)c(Cl)c1)Nc1cc(Cl)ccc1Oc1ccc(Cl)cc1S(=O)(=O)[O-].[Na+] | 0.792 (active) | 0.478 (active)
18 | CC(C)c1nn(C(=O)NC(C)(C)C)c(=O)n1N | 1.02 | 1.01
19 | CC(C)CCCCCCc1ccc(O)cc1 | 0.958 | 0.965
20 | COCCN(C(=O)CO)c1c(C)cccc1C(=O)O | 1.01 | 0.965
21 | Cc1cccc(C)c1N(CCSCC(O)C(=O)[O-])C(=O)CO.[Na+] (stereo unspecified) | 1.02 | 0.97
22 | [O-][n+]1nc(-n2ccnc2)nc2ccc(Cl)cc21 | 0.984 | 1
23 | S=C([S-])NCCNC(=S)[S-].[Mn+2] | 0.96 | 1.07
24 | CC1CN(C2CCCCCCCCCCC2)CC(C)O1 (mixture of isomers) | 0.992 | 1
25 | COC(=O)[C@@H](C)Oc1ccc(Oc2ncc(C(F)(F)F)cc2Cl)cc1 | 1 | 0.984
26 | Cc1cc(C)c(C2=C(O)C3(CCCC3)OC2=O)c(C)c1 | 1.02 | 0.985

Row | SMILES | growth AUC (Roseburia intestinalis) | growth AUC (Streptococcus salivarius)
27 | CC1=C(C(=O)Nc2ccccc2)CCCO1 | 0.996 | 1.03
28 | O=S(=O)(Oc1ccc(Cl)cc1Cl)c1ccccc1 | 0.974 | 1.03
29 | CN(C)c1ccc(N=NS(=O)(=O)[O-])cc1.[Na+] | 1.03 | 1.01
30 | CCOc1ccc(C2(C(=O)OC(C#N)c3cccc(Oc4ccccc4)c3)CC2(Cl)Cl)cc1 (stereo unspecified) | 0.951 | 0.891
31 | CC(C)(NC(=O)NCc1ccccc1Cl)c1ccccc1 | 1.09 | 1
32 | Cn1cc(C(=O)Nc2ccccc2-c2cc(F)c(F)c(F)c2)c(C(F)F)n1 | 0.997 | 0.966
33 | CCOC(=O)Nc1cccc(OC(=O)Nc2cccc(C)c2)c1 | 0.912 | 0.971
34 | COC(=O)C(C)Oc1ccc(Oc2ccc(C(F)(F)F)cn2)cc1 (stereo unspecified) | 0.956 | 0.96
35 | CC(C)(C)C(O)/C(=C\c1ccc(Cl)cc1)n1cncn1 (stereo unspecified) | 0.973 | 0.955
36 | O=C(O)C1(C(=O)Nc2ccc(Cl)cc2Cl)CC1 | 1.02 | 1.01
37 | CCc1nc2ncnn2c(N)c1CCCC(=O)O.Cl | 0.991 | 1.01
38 | CC(C)N(C)S(=O)(=O)NC(=O)c1cc(-n2c(=O)cc(C(F)(F)F)[nH]c2=O)c(F)cc1Cl | 0.987 | 1.01
39 | COc1c(Cl)ccc(Cl)c1C(=O)O | 0.976 | 1.03
40 | CC(C)(SC(=O)N1CCCCC1)c1ccccc1 | 1.05 | 0.98
41 | O=S(Cc1ccc(Cl)cc1)c1ccc(Cl)cc1 (stereo unspecified) | 1.01 | 0.984
42 | COC(=O)c1c(Cl)nn(C)c1S(=O)(=O)NC(=O)Nc1nc(OC)cc(OC)n1 | 1.04 | 1.05
43 | O=[N+]([O-])c1ccc(O)cc1 | 1.14 | 1
44 | CN(C)C(=O)c1cccnc1S(N)(=O)=O | 1.03 | 0.978
45 | O=C(O)[C@@H](S)[C@@H](S)C(=O)O | 1 | 0.997
46 | C[S+](C)CCC(=O)O.[Cl-] | 1.01 | 0.994
47 | COC(=O)COc1ccc(Cl)cc1C | 0.975 | 1.01
48 | Oc1ccc2nc(-c3cscn3)[nH]c2c1 | 1.03 | 1.07
49 | CCCCOCCOC(=O)COc1nc(Cl)c(Cl)cc1Cl | 0.995 | 0.998
50 | COC(=O)c1ccc(C(F)(F)F)nc1S(=O)(=O)[N-]C(=O)Nc1nc(OC)cc(OC)n1.[Na+] | 0.941 | 1.02
51 | N#Cc1cc(Cl)c(O)c(Cl)c1 | 1.08 | 1.02
52 | O=c1oc(-c2ccccc2)nc2ccccc12 | 0.979 | 0.981

Row | SMILES | growth AUC (Roseburia intestinalis) | growth AUC (Streptococcus salivarius)
53 | CNC(=O)/C(=N/OC)c1ccccc1COc1cc(C(=O)O)ccc1C | 0.996 | 0.995
54 | CN(C)C(=O)SCCCCOc1ccccc1 | 0.998 | 0.99
55 | N[C@@H](Cc1cc(I)c(Oc2cc(I)c(O)c(I)c2)c(I)c1)C(=O)O | 0.798 | 0.923
56 | Cc1cc(C)cc(O)c1 | 1.03 | 1.03
57 | Oc1cccc2ccccc12 | 0.952 | 0.986
58 | CCOC(=O)Cc1[nH]nc2ccc(Cl)cc12 | 1.14 | 1
59 | CCOC(=O)NCCOc1ccc(Oc2ccccc2)cc1 | 0.984 | 0.976
60 | NC(=S)Nc1cccc2ccccc12 | 0.917 | 0.886
61 | Oc1ccc2ccccc2c1N=Nc1ccccc1 | 1.13 | 0.914
62 | C=CCOC(Cn1ccnc1)c1ccc(Cl)cc1Cl (stereo unspecified) | 0.767 (active) | 0.915
63 | Nc1ccc(S(=O)(=O)Nc2nccs2)cc1 | 0.993 | 1.02
64 | CC(C)N(C(=O)CS(=O)(=O)[O-])c1ccccc1.[Na+] | 1.02 | 0.997
65 | NS(=O)(=O)[O-].[NH4+] | 1.06 | 1.01
66 | CCCCCCCCc1c(CC)nc2ncnn2c1N | 0.948 | 0.985
67 | CCCCC(CC)COC(=O)COc1ccc(Cl)cc1C (stereo unspecified) | 0.93 | 0.978
68 | COc1cc(OC)c(Cl)cc1N | 1.06 | 1.06
69 | COC(=O)c1csc(C)c1S(=O)(=O)NC(=O)n1nc(OC)n(C)c1=O | 0.974 | 0.931
70 | CNC(=O)/C(=N/OC)c1ccccc1COc1cc(C)ccc1C | 1.02 | 1.06
71 | CCCCOCCOC(=O)COc1ccc(Cl)cc1Cl | 0.941 | 0.948
72 | O=C(Nc1ccc(O)cc1-c1ccc(Cl)cc1)c1cccnc1Cl | 1.02 | 1.03
73 | CC(=O)Oc1c(Cl)c(Cl)c(Cl)c(Cl)c1Cl | 1.04 | 0.909
74 | O=C(O)COc1cc(N2C(=O)C3=C(CCCC3)C2=O)c(F)cc1Cl | 0.987 | 0.977
75 | CCCCCCCCOC(=O)COc1cc(Cl)c(Cl)cc1Cl | 0.953 | 0.875
76 | CCc1cccc(C)c1NC(=O)CS(=O)(=O)[O-].[Na+] | 1 | 1.01
77 | NC(=O)C1CO1 (stereo unspecified) | 0.855 | 1.01
78 | CCOC(=O)C(C)Oc1ccc(Oc2nc3ccc(Cl)cc3o2)cc1 (racemic) | 1.02 | 1.01
